Consider 40 compounds from PubChem BioAssay (Tox21).

Inconclusive results are not listed. Where a call stands in place of a potency, no number is given. Active and inactive are the calls of the source. Calls come from the whole dose curve; as a rule, active = well fitted cell-killing curve with a large enough effect in the repeat runs; inconclusive = weak or mixed curves, or effect the other way; inactive = no such curve, though single readings can be large or run the other way.

A short description of this assay: qHTS assay to identify small molecule antagonists of the glucocorticoid receptor (GR) signaling pathway - cell viability counter screen (AID 720693). Note: nearly all actives have a fitted effect of over 55% in size. The settings on record: GR-bla HeLa viability, CellTiter-Glo luminescence, 18 h, with 5 nM dexamethasone present; series mostly up to 58.5 µM. The text has this: National Center for Advancing Translational Sciences [NCATS]
NIH Chemical Genomics Center [NCGC]
U.S. Environmental Protection Agency [EPA]
National Institutes of Environmental Health Sciences [NIEHS]
National Toxicology Program [NTP]
U.S. Food and Drug Administration [FDA]
The Glucocorticoid receptor (GR) is one of the members of the nuclear receptor family of ligand-dependent transcription factors. GR plays a critical role in carbohydrate, protein and lipid metabolisms and programmed cell death. CellSensor GR-bla HeLa cell line (Invitrogen) contains a beta-lactamase reporter gene under the control of the glucocorticoid response element stably integrated into HeLa cells, a cervical cancer cell line that expresses glucocorticoid receptor. The activation of the reporter gene under culture conditions can be detected by fluorescence intensity. This cell line has been used to screen the Tox21 10K compound library and to identify the compounds that inhibit the GR signaling. The cytotoxicity of the Tox21 compound library against the GR-bla HeLa cell line was tested in parallel by measuring the cell viability using CellTiter-Glo assay in the same wells.
Tox21 Assay Protocol Summary:
The GR-bla HeLa cells were dispensed at 1500 cells/5 ul/well in 1536-well black wall/clear bottom plates using a Multidrop Combi (ThermoFisher Scientific, Waltham, MA) dispenser. After the assay plates were incubated at a 37 C/5% CO2 incubator for 4 hours, 23 nL of compounds dissolved in DMSO, positive controls or DMSO only was transferred to the assay plate by a pintool station (Kalypsys, San Diego, CA), followed by addition of 1 uL of dexamethasone (5 nM, final concentration in the well). The plates were incubated at 37 C for 18 hours. After 1 uL of LiveBLAzerTM B/G FRET substrate was added using a Flying Reagent Dispenser (Aurora Discovery, San Diego, CA), the plates were incubated at room temperature (RT) for 2 hours, and fluorescence intensity was measured by an Envision plate reader (PerkinElmer, Shelton, CT). After measurement of bla assay, 3 ul CellTiter-Glo (Promega, Madison, WI) was added to measure the cytotoxicity and the plates were then incubated at RT for 30 min. The luminescence was measured using a ViewLux (Perkin Elmer) plate reader.
On to `Oc1ccc2ccccc2c1`, for which the Potency result was “inactive”.

With `NCCNCCNCCNCCN`, the Potency result was “inactive”.

Turning to `C[C@@H](O)[C@H]1C(=O)N2C(C(=O)O)=C(S[C@@H]3CN[C@H](C(=O)N(C)C)C3)[C@H](C)[C@H]12`, the Potency result was “inactive”.

With `CC(C)(C)C1CCC(O)CC1` (stereo not given), the Potency result is “inactive”.

As to `Cc1cc(=O)[nH]c(C(C)C)n1`, the Potency entry is “inactive”.

For the compound `CCCCCC/C=C/CCCCCCCC(=O)O`, the Potency entry was “inactive”.

For `CCCCNC(N)=O`, the Potency result is “inactive”.

For the compound `CCOC(=O)/C=C\C(=O)OCC`, the Potency entry is “inactive”.

`O=C(Oc1ccccc1)c1ccc(O)cc1`: the Potency entry was “inactive”.

In the case of `CC1Cc2ccccc2N1NC(=O)c1ccc(Cl)c(S(N)(=O)=O)c1` (stereo not given), the Potency result was “inactive”.

On to `C=C(C)C(=O)OCC(CC)(COC(=O)C(=C)C)COC(=O)C(=C)C`, for which the Potency result is “inactive”.

For the compound `CC(C)n1c(/C=C/[C@@H](O)C[C@@H](O)CC(=O)O)c(-c2ccc(F)cc2)c2ccccc21`, the Potency result was “inactive”.

`O=c1c(-c2ccc(O)cc2)coc2cc(O)ccc12`: the Potency entry is “inactive”.

As for `O=[N+]([O-])c1cccc(Cl)c1`, the Potency result is “inactive”.

Regarding `Cc1ccc(C(=O)O)o1`, the Potency entry was “inactive”.

Take `CCCCCCCCC`: the Potency result was “inactive”.

For `Nc1nc2ncc(CNc3ccc(C(=O)N[C@@H](CCC(=O)O)C(=O)O)cc3)nc2c(=O)[nH]1`, the Potency result is “inactive”.

Consider `ClC1=C(Cl)C(Cl)(Cl)C(Cl)=C1Cl`, for which the Potency entry was “inactive”.

Take `CC1=C(/C=C/C(C)=C/C=C/C(C)=C/CO)C(C)(C)CCC1`: the Potency result is “inactive”.

For `OC1CCCC1`, the Potency result was “inactive”.

Take `OCC#CCO`: the Potency entry was “inactive”.

For the compound `CC1=C(CC(=O)O)c2cc(F)ccc2/C1=C\c1ccc(S(C)=O)cc1` (stereo not given), the Potency entry is “inactive”.

As for `O=[N+]([O-])C(CO)(CO)CO`, the Potency result is “inactive”.

On to `O=S(=O)(Oc1ccc(Cl)cc1Cl)c1ccccc1`, for which the Potency result was “inactive”.

`C=C(C)C(=O)OCCCCCCCCCCCC`: the Potency entry was “inactive”.

Consider `O=C(c1ccc(O)cc1)c1ccc(O)cc1O`, for which the Potency entry is “inactive”.

For the compound `C=C(C#N)C(=O)OCC`, the Potency result was “inactive”.

For the compound `Cc1ccc(C)c(C)c1`, the Potency entry is “inactive”.

For the compound `CCCCCCOC(C)=O`, the Potency result is “inactive”.

In the case of `OCC1CCCO1` (stereo not given), the Potency entry is “inactive”.

Turning to `OCCOCCOCCOCCO`, the Potency result was “inactive”.

Take `CC(=O)Nc1ccc(C(=O)O)cc1`: the Potency entry is “inactive”.

Take `CCCCOCCOCCOC(=O)CCCCC(=O)OCCOCCOCCCC`: the Potency result was “inactive”.

For the compound `O=C1O[C@H](CO)[C@@H](O)[C@H](O)[C@H]1O`, the Potency result was “inactive”.

For `CN(C)c1cccc(O)c1`, the Potency entry was “inactive”.

As to `O=C(O)c1cc(-c2ccccc2)nc2ccccc12`, the Potency entry was “inactive”.

Turning to `COCC(=O)O`, the Potency entry was “inactive”.

For `CCc1ccc(O)cc1`, the Potency result is “inactive”.

With `CC1(C)CC(N=C=O)CC(C)(CN=C=O)C1` (stereo not given), the Potency entry was “inactive”.

For the compound `CCc1ccccc1O`, the Potency entry was “inactive”.
